Compound activity deposited in PubChem by National Center for Advancing Translational Sciences (NCATS).
Most compounds without a hit are left out; they make up all but 19% or so of the library.
IL1B secr inh: blocks inflammasome-driven IL-1 beta release; THP-1 LPS/ATP IL-1B secretion, AlphaLISA, 16 h; stronger effect = lower value; activity change, % at 57.5 µM; 4.7% of 360,000 active; AID 743279; in the data active = activity change below about -50%; inconclusive = mostly about -30% to -49%
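Secreted IL-1B measured by AlphaLISA bead assay after 16 h compound exposure of THP-1 cells; compounds (final up to 57.5 uM) added 1 h before LPS (250 ng/mL) and ATP (1.25 mM) stimulation; lower signal means less secretion.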
DT40 TDP1 CPT: growth inhibition of DT40 Tdp1-/-;hTDP1 cells with camptothecin (screen for TDP1 inhibitors); chicken DT40 Tdp1-/-;hTDP1 cells + 20 nM CPT, ATP luminescence, 48 h; Potency, µM (top dose mostly 46.2 µM), most hits filed as inhibitors; 12% of 420,000 active; note: nearly all actives have a fitted effect of over 55% in size
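Chicken DT40 Tdp1-/- cells stably complemented with human TDP1 were seeded at 400 cells/well in medium containing 20 nM camptothecin, exposed to pin-transferred compounds, and grown at 37 °C for at least 48 hr. Viability was read as ATP luminescence.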
HepG2 tox: HepG2 cytotoxicity, counter-screen for TGF-b inhibitors; HepG2 CAGA-GFP viability, ATP luminescence, 18 h; Potency, µM (highest dose often 46.1 µM), most hits filed as cytotoxic; 0.76% of 410,000 active
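HepG2 CAGA-GFP cells (1000/well, DMEM with 1% FBS) received compound, then TGF-beta at 500 pg/mL final, and were incubated 18 hours at 37 degrees C. Viability was read by CellTiter-Glo luminescence. Media-only wells were set as complete cell-killing and DMSO as no toxicity.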
DT40 TDP1 no CPT: qHTS for Inhibitors of human tyrosyl-DNA phosphodiesterase 1 (TDP1): qHTS in cells in absence of CPT; Potency, µM (top dose mostly 46.2 µM), actives largely listed as inhibitors; 15% of 420,000 active; AID 686978, 2013; DT40 Tdp1-/- hTDP1 cells, no CPT, ATP luminescence, 48 h; note: nearly all actives have a fitted effect of over 55% in size
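Readout: luminescence from CellTiter-Glo after 30 min in the dark at RT. Cells: DT40 Tdp1-/- with stable hTDP1, 400/well. Exposure: compounds alone, ≥48 hr, 37 °C.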
TGFb SMAD3 inh: TGF-b pathway inhibition; HepG2 CAGA-GFP TGF-b/SMAD3 reporter, GFP fluorescence, 18 h; TGF-beta stimulated, 500 pg/mL final; Potency, µM (top dose mostly 46.1 µM), usual class: inhibitors; 1.2% of 410,000 active; AID 588855; note: nearly all actives have a fitted effect of over 65% in size
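Using HEPG2 CAGA-GFP reporter cells at 1000 cells/well, we pinned test compounds, stimulated with recombinant TGF-beta (500 pg/mL final) and measured total well GFP after 18 h.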
ASM inhibitor: inhibitors of human secretory acid sphingomyelinase | P17405 | Potency, µM (top dose mostly 57.5 µM), usual class: inhibitors | placental ASM, HMU-PC fluorogenic substrate, 60 min | 0.006% of 340,000 active
Target sequence (P17405 47-631 limits assumed): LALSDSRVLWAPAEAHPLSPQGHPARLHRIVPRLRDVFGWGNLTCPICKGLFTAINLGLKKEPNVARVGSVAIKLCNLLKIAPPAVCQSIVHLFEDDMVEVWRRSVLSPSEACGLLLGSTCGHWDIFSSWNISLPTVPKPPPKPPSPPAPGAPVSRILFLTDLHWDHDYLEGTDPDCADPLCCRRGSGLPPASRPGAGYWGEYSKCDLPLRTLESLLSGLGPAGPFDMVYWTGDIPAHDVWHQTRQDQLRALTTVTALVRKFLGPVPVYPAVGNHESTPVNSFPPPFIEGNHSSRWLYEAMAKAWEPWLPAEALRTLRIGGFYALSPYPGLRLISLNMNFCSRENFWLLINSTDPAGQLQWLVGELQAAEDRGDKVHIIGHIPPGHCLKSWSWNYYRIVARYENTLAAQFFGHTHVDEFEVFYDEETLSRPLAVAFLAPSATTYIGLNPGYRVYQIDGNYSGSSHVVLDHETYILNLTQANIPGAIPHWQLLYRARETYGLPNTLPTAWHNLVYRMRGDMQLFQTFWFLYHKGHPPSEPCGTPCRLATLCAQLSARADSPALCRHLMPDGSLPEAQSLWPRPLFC
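Human placenta-derived ASM preincubated with compound 10 min at room temperature, then reacted with 9 uM (final) fluorogenic HMU-PC substrate for 60 min at 37 C. Stop solution raises pH to 10; fluorescence read at Ex 386/Em 447 nm.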
Hits are given with their value. Unless noted, calls come from the whole dose curve; as a rule, active = well fitted curve in the direction sought with a large enough effect; inconclusive = small, poorly fitted or top-dose-only effect, or another doubt; inactive = no such curve, though single readings can be large; an effect the other way counts as inactive or inconclusive.

`CC(=O)NC(Cc1ccc(F)c(F)c1)C(=O)NC1CCN(S(=O)(=O)c2ccc(C)cc2)CC1` (stereo not drawn) gave IL1B secr inh inactive, DT40 TDP1 CPT inactive, HepG2 tox inactive, DT40 TDP1 no CPT inactive, TGFb SMAD3 inh inactive and ASM inhibitor inactive.
For COCCNC(=S)N(CCc1c(C)[nH]c2ccc(C)cc12)Cc1cc(OC)c(OC)c(OC)c1 the results were IL1B secr inh inactive, DT40 TDP1 CPT 18µM, HepG2 tox inactive, DT40 TDP1 no CPT inconclusive, TGFb SMAD3 inh inactive and ASM inhibitor inactive.
Screening Cc1ccc(OCc2cc(=O)n3c4c(sc3n2)CCCC4)c(C)c1 returned DT40 TDP1 CPT inactive, HepG2 tox inactive, DT40 TDP1 no CPT inactive and TGFb SMAD3 inh inactive.
For O=C(NC(Cc1cn(Cc2ccccc2)cn1)C(=O)O)OCC1c2ccccc2-c2ccccc21 (stereo not drawn) the results were IL1B secr inh inactive, DT40 TDP1 CPT 15µM, HepG2 tox inactive, DT40 TDP1 no CPT 13µM and TGFb SMAD3 inh inconclusive.
`CCC(C)(C)c1nnc(NC(=O)c2cccc([N+](=O)[O-])c2)s1` gave IL1B secr inh inactive, DT40 TDP1 CPT inactive, HepG2 tox inactive, DT40 TDP1 no CPT inactive, TGFb SMAD3 inh inactive and ASM inhibitor inactive.
For O=C(NCCc1ccccc1F)c1cc(COc2ccc(F)cc2F)on1 the results were IL1B secr inh inactive, DT40 TDP1 CPT inactive, HepG2 tox inactive, DT40 TDP1 no CPT inactive and TGFb SMAD3 inh inactive.
Screening COC(=O)c1ccccc1COc1cccn2c(N(C)Cc3cccs3)c(C)nc12 returned IL1B secr inh -78.2, DT40 TDP1 CPT inconclusive, HepG2 tox inactive, DT40 TDP1 no CPT inconclusive and TGFb SMAD3 inh inconclusive.
`O=C(Nc1cccnc1)c1ccco1` gave IL1B secr inh inactive, DT40 TDP1 CPT inconclusive, HepG2 tox inactive, DT40 TDP1 no CPT 23µM, TGFb SMAD3 inh inactive and ASM inhibitor inactive.
Screening COc1ccc(N(CC(=O)Nc2ccccc2C(=O)N2CCCC2)S(=O)(=O)c2ccccc2)cc1 returned IL1B secr inh inactive, DT40 TDP1 CPT 21µM, HepG2 tox inactive, DT40 TDP1 no CPT 16µM and TGFb SMAD3 inh inactive.
`COc1ccc2[nH]c(=O)c(CN(CC3CCCO3)C(=S)Nc3ccccc3)cc2c1` (stereo not drawn) gave IL1B secr inh inactive, DT40 TDP1 CPT inconclusive, HepG2 tox inactive, DT40 TDP1 no CPT inconclusive, TGFb SMAD3 inh inconclusive and ASM inhibitor inactive.
For O=C(CC1S/C(=N/N=C/c2cccs2)NC1=O)Nc1ccccc1F (stereo not drawn) the results were IL1B secr inh inactive, DT40 TDP1 CPT inactive, HepG2 tox inactive, DT40 TDP1 no CPT inactive, TGFb SMAD3 inh inactive and ASM inhibitor inactive.
For CNc1ncnc2c1ncn2[C@H]1CN(Cc2ccc(-c3ccccc3)cc2)C[C@@H](CO)O1 the results were IL1B secr inh inactive, DT40 TDP1 CPT inconclusive, HepG2 tox inactive, DT40 TDP1 no CPT 23µM and TGFb SMAD3 inh inactive.
For Cc1cc(C)nc(SCc2ccc(C(=O)N/N=C/c3ccncc3)cc2)n1 the results were IL1B secr inh inactive, DT40 TDP1 CPT inactive, HepG2 tox inactive, DT40 TDP1 no CPT inactive, TGFb SMAD3 inh inactive and ASM inhibitor inactive.
Screening COc1cccc(C(=O)N(Cc2nc(-c3ccc(C)cc3)no2)C(C)C)c1 returned IL1B secr inh inactive, DT40 TDP1 CPT 18.4µM, HepG2 tox inactive, DT40 TDP1 no CPT inconclusive, TGFb SMAD3 inh inactive and ASM inhibitor inactive.
Screening CC1CCN(S(=O)(=O)c2cc(C(=O)NC3(C)CCS(=O)(=O)C3)ccc2Br)CC1 (stereo not drawn) returned IL1B secr inh inactive, DT40 TDP1 CPT inactive, HepG2 tox inactive, DT40 TDP1 no CPT inactive, TGFb SMAD3 inh inactive and ASM inhibitor inactive.
Screening COCCNC(=O)c1cnn2c1NC(c1ccco1)CC2C(F)(F)F (stereo not drawn) returned IL1B secr inh inactive, DT40 TDP1 CPT inactive, HepG2 tox inactive, DT40 TDP1 no CPT inactive, TGFb SMAD3 inh inactive and ASM inhibitor inactive.
`CN1C(=O)C(C)(C)c2cc(S(=O)(=O)NCCc3ccc(Cl)cc3)ccc21` gave IL1B secr inh inactive, DT40 TDP1 CPT inactive, HepG2 tox inactive, DT40 TDP1 no CPT inactive, TGFb SMAD3 inh inconclusive and ASM inhibitor inactive.
FC(F)(F)c1ccccc1-c1nc(N2CCOCC2)c2ccccc2n1 was read as DT40 TDP1 CPT inactive and DT40 TDP1 no CPT inactive.
Screening FC(F)(F)c1cc(CN2CC3(CCNCC3)C2)cc(C(F)(F)F)c1 returned DT40 TDP1 CPT 18.4µM and DT40 TDP1 no CPT 7.31µM.
Screening Cc1cccc(NC(=S)NNC(=O)c2cccc([N+](=O)[O-])c2)c1 returned IL1B secr inh inactive, DT40 TDP1 CPT inactive, HepG2 tox inactive, DT40 TDP1 no CPT inactive, TGFb SMAD3 inh inactive and ASM inhibitor inactive.
`Cc1ccc(/C=C/C(=O)N2CC(C)CC(C)C2)o1` (stereo not drawn) gave IL1B secr inh inconclusive, DT40 TDP1 CPT 1.5µM, HepG2 tox inactive, DT40 TDP1 no CPT 3.3µM, TGFb SMAD3 inh inconclusive and ASM inhibitor inactive.
CCOc1ccc(NC(=O)CN(C)C(=O)c2ccccc2Cc2ccccc2)cc1OCC was read as IL1B secr inh inactive, DT40 TDP1 CPT 14.6µM, HepG2 tox inactive, DT40 TDP1 no CPT 9.2µM, TGFb SMAD3 inh inactive and ASM inhibitor inactive.
Cc1occc1-c1nnc(SCC(=O)N2CCOCC2)n1Cc1ccco1 was read as IL1B secr inh inactive, DT40 TDP1 CPT inactive, HepG2 tox inactive, DT40 TDP1 no CPT inactive, TGFb SMAD3 inh inactive and ASM inhibitor inactive.
Screening COC(=O)[C@]12CCCCC=C1N(Cc1ccc3c(c1)OCO3)C(=O)[C@H](CC(=O)NCCCCc1ccccc1)C2 returned IL1B secr inh -54.6, DT40 TDP1 CPT inconclusive and DT40 TDP1 no CPT inconclusive.
CCN(CC)C(=O)c1sc2c(c1C)c(=O)n(Cc1ccccc1)c(=O)n2Cc1ccc(Cl)cc1 was read as DT40 TDP1 CPT inconclusive, HepG2 tox inactive, DT40 TDP1 no CPT 4.6µM and TGFb SMAD3 inh inactive.
COc1ccc(C(CNC(=O)c2ccc(C)c(S(=O)(=O)N3CCOCC3)c2)N2CCCC2)cc1 (stereo not drawn) was read as IL1B secr inh inactive, DT40 TDP1 CPT inactive, HepG2 tox inactive, DT40 TDP1 no CPT inactive, TGFb SMAD3 inh inactive and ASM inhibitor inactive.
ClCc1nnc(-c2cc3c(s2)CCCC3)o1 was read as IL1B secr inh -104.8, DT40 TDP1 CPT 10.3µM, HepG2 tox inactive, DT40 TDP1 no CPT 16.4µM, TGFb SMAD3 inh inconclusive and ASM inhibitor inactive.
